The record followed here is PubChem BioAssay (Tox21).

Results filed as inconclusive are left out. Entries that show only a call come without a potency. Activity calls are given as the source filed them. The call rests on the fitted dose curve.
Potency means the concentration at half of the fitted maximal effect.

In the experiment the target is Thyrotropin receptor (Homo sapiens) (UniProt P16473). The experiment can be described thus: qHTS assay to identify small molecule antagonists of the thyroid stimulating hormone receptor (TSHR) signaling pathway (AID 1259385). Further: nearly all actives have a fitted effect of over 20% in size. To be noted: TSHR-HEK293 cAMP HTRF, TSH-stimulated antagonist mode; series mostly up to 92.4 µM. An excerpt: U.S. Tox21 Program National Center for Advancing Translational Sciences [NCATS] NIH Chemical Genomics Center [NCGC] U.S. Environmental Protection Agency [EPA] National Institutes of Environmental Health Sciences [NIEHS] National Toxicology Program [NTP] U.S. Food and Drug Administration [FDA] Tox21 Assay Overview: TSHR is the receptor for thyrotropin (thyroid stimulating hormone or TSH), a member of the glycoprotein hormone family. TSH is released by the anterior pituitary gland and is the main regulator of thyroid gland growth and development. Upon binding circulating thyrotropin, a G-protein signal cascade activates adenylyl cyclase and […] cAMP concentration is increased. cAMP is a key second messenger involved extensively in cellular signal transduction pathways associated with the majority of G-protein coupled receptors (GPCRs). The activation of these GPCRs by neurotransmitters, lipids, nucleotides, peptides and hormones results in the activation or the inhibition of plasma membrane-bound adenylate cyclase through heterotrimeric G-proteins. A cell-based TSHR assay can be used to screen chemical compounds that modulate TSHR either in agonist or antagonist mode.
Chain of Thyrotropin receptor (Homo sapiens) (P16473 whole entry, looked up): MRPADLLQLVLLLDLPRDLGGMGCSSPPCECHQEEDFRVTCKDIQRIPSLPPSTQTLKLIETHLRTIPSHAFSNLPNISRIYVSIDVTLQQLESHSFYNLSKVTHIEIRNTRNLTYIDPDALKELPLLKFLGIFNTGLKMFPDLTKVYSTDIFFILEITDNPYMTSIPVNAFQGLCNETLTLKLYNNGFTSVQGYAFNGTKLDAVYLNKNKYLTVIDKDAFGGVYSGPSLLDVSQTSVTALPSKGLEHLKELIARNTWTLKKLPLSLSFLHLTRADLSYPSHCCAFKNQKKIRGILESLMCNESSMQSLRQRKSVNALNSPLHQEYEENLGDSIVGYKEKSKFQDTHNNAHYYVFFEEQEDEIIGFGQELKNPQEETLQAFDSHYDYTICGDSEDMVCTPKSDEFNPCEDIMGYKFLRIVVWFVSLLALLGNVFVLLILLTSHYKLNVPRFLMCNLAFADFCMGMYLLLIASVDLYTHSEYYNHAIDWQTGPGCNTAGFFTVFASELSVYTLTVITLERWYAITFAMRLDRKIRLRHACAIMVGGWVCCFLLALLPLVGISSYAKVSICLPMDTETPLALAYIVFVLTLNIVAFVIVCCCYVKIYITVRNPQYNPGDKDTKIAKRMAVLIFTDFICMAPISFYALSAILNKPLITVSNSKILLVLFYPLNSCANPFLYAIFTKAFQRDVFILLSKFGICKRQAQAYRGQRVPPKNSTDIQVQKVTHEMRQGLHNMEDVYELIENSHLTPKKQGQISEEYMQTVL
Tox21 Assay Protocol Summary: TSHR-Hek293 cells were dispensed at 800 cells/4uL/well in 1536-well white plates using a Multidrop dispenser. After the assay plates were incubated at a 37C/5% CO2 incubator for 18 hrs, 23 nL of compounds dissolved in DMSO, positive controls or DMSO only was transferred to the assay plate by a pin tool, followed by 1 ul medium containing Ro20-1724. For the antagonist mode screening, 1 uL of TSH was added on the top of the cell/compound mixtures to achieve a final agonist concentration of 1.5 ng/mL. After 30 min of incubation at room temperature, 2.5 ul/well of cAMP-d2 and 2.5 ul/well of anti-cAMP-cryptate were added respectively into the assay plates using a Flying Reagent Dispenser. The plates were incubated at room temperature for 1 hr. The fluorescence intensity in the plates was measured using an Envision plate reader. Each test compound was measured at 15 concentrations and in triplicates.
(qHTS replaces the single test concentration by a dilution series.)
`COc1cc(C(=O)NCCCCCC(=O)O)cc(OC)c1OC`: the Potency result was “inactive”.
Consider `C/C=C\C/C=C/CCCCCCCCOC(C)=O`, for which the Potency entry is “inactive”.
For the compound `CC1(C)S[C@@H]2[C@H](NC(=O)C(c3ccccc3)S(=O)(=O)O)C(=O)N2[C@H]1C(=O)O` (stereo not given in full), the Potency result was “inactive”.
Next, `COc1ccccc1N1CCN(CC(O)COc2cccc3ccccc23)CC1` (stereo not given): “inactive”.
Consider `C[C@@H]1CC(=O)NN=C1c1ccc(NN=C(C#N)C#N)cc1`, for which the Potency result was “inactive”.
As for `CCOC(C)=O`, the Potency result was “inactive”.
Next, `C[C@]1(Cn2ccnn2)[C@H](C(=O)O)N2C(=O)C[C@H]2S1(=O)=O`: “inactive”; `OC1(c2ccccc2)CCNCC1`: “inactive”; `CCOC(=O)c1ccc(C#Cc2ccc3c(c2)C(C)(C)CCS3)nc1`: “inactive”.
Next, `O=C(Cn1ccnc1[N+](=O)[O-])NCCO`: “inactive”; `O=C1c2ccccc2C(=O)C1c1nc2ccccc2c(Br)c1O`: “inactive”; `CCOC(=O)c1ccc(OCCN2C[C@H](O)[C@@H](O)[C@H](O)[C@H]2CO)cc1`: “inactive”.
As to `C=C(C)C(=O)OCCCCCCCCCCCCC`, the Potency entry is “inactive”.
Regarding `CS(=O)(=O)c1ccc(-c2cn3ccccc3n2)cc1`, the Potency entry is “inactive”.
As for `Cc1cccc(O)c1N`, the Potency entry is “inactive”.
Then `COC(=O)[C@H]1[C@H]2C[C@@H]3c4[nH]c5cc(OC)ccc5c4CCN3C[C@H]2C[C@@H](OC(=O)/C=C/c2ccc(O)c(OC)c2)[C@@H]1OC`, with “inactive”; and `Oc1c(I)cc(I)c2cccnc12`, with “inactive”.
Take `CCOC(=O)/C=C/C(=O)OCC`: the Potency result was “inactive”.
As to `C=C/C(C)=C/C/C=C(\C)CCC=C(C)C`, the Potency result was “inactive”.
In the case of `CCOC(=O)OC(C)OC(=O)[C@@H]1N2C(=O)[C@@H](NC(=O)[C@H](N)c3ccccc3)[C@H]2SC1(C)C` (stereo not given in full), the Potency result is “inactive”.
Then `NC(=O)c1ccncc1`, with “inactive”.
`CC(C)C(O)(c1ccc(OC(F)(F)F)cc1)c1cncnc1` (stereo not given): the Potency entry is “inactive”.
Then `Cc1[nH]cnc1CN1CCc2c(c3ccccc3n2C)C1=O`, with “inactive”.
Then `CC(C)(c1ccccc1)c1ccccc1`, with “inactive”.
As to `O=C1Cc2cc(Cl)ccc2N1`, the Potency result was “inactive”.
As for `CCCCCC[C@@H](O)C/C=C\CCCCCCCC(=O)O`, the Potency result was “inactive”.
Take `CCOC(=O)c1ccc(O)c(O)c1`: the Potency result was “inactive”.
`O=c1cc(-c2ccccc2)oc2cc(O)cc(O)c12`: the Potency entry was “inactive”.
Next, `CC(C)c1nc(CN(C)C(=O)N[C@H](C(=O)N[C@@H](Cc2ccccc2)C[C@H](O)[C@H](Cc2ccccc2)NC(=O)OCc2cncs2)C(C)C)cs1`: “inactive”.
Regarding `CC(=O)NC1(c2cccc(F)c2)CCN(CC[C@@]2(c3ccc(Cl)c(Cl)c3)CN(c3ccccc3)C(=O)CO2)CC1`, the Potency result is “inactive”.
Next, `O=C(O)CCC(=O)C(=O)O`: “inactive”; `Oc1cccc(O)c1O`: “inactive”.
Regarding `O=[N+]([O-])c1cc(C2CCCCC2)c(O)c([N+](=O)[O-])c1`, the Potency result is “inactive”.
With `Cc1ccc(CO)cc1`, the Potency entry is “inactive”.
Next, `CC(=O)N/N=C/c1ccc([N+](=O)[O-])o1`: “inactive”; `CC1CC(OC(=O)C(O)c2ccccc2)CC(C)(C)N1C` (stereo not given): “inactive”; `CN1CC(=O)N2[C@H](c3ccc4c(c3)OCO4)c3[nH]c4ccccc4c3C[C@@H]2C1=O`: “inactive”.
Take `COc1cc(C(=O)NC2CCN(C)CC2)ccc1Nc1ncc2c(n1)N(C1CCCC1)CC(F)(F)C(=O)N2C`: the Potency was 11.2 µM (active).
Turning to `CCCCOc1ccc(OCCCN2CCOCC2)cc1`, the Potency entry was “inactive”.
For `CC(C)C=O`, the Potency entry was “inactive”.
